Here are results for 64 compounds from PubChem BioAssay AID651640 (Broad Institute, 2012).

Values joined by “and” are separate entries in the source; they are usually repeats but may differ in a detail not shown here. Equal values may be shown once. The whole screen tested about 350,000 compounds, of which about 6,000 (1.7%) were called active. Inconclusive results (about 5%) are left out. For the sample, actives were picked, then their nearest neighbours and some compounds at random. Values without a mark were called inactive. Cut-off read from the data, not from the text of the source: active = CPE inhibition above about 20% (passing the limit was not always enough); inconclusive = no clear call, values can overlap the other calls; tested in BHK-21 cells.

This assay in a line: protection of cells from dengue 2 killing – plate reader, single concentration, primary screen (AID 651640).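 Note: 0% = median of neutral control wells and 100% = median of positive control wells.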 The conditions noted are these: DENV2-infected cells, cytopathic effect rescue, at 9.99 µM, active compounds read high. Background: Protection from cytopathic effect is a common read-out in antiviral testing.
On to `COc1ccc2c3c([nH]c2c1)[C@@H](CO)N(C(=O)c1cccc(F)c1)CC31CN(C(C)=O)C1`, for which the CPE inhibition was -11.3%.
As for `CN(C)C(=O)c1ccc(-c2ccc([C@H]3[C@@H](CO)N4C(=O)CN(C(=O)CC5CC5)C[C@@H]34)cc2)cc1`, the figure is -1.06%; as for `C[C@@H]1CN([C@H](C)CO)C(=O)c2cc(-c3cccc(C#N)c3)cnc2O[C@H]1CN(C)C(=O)C1CCC1`, 27.5% (active).
Regarding `O=C(Cc1ccncc1)N[C@@H]1CC[C@H](CCn2cc(-c3ccccc3F)nn2)O[C@H]1CO`, the CPE inhibition is 2.31%.
For `Cc1noc(C)c1S(=O)(=O)N(C)C[C@@H]1OCCCC[C@H](C)Oc2ccc(NC(=O)NC3CCCCC3)cc2C(=O)N([C@@H](C)CO)C[C@H]1C`, the CPE inhibition was -11.4%.
For `CO[C@H]1CN(C)C(=O)c2ccc(NC(C)=O)cc2OC[C@H](C)N(CC2CC2)C[C@@H]1C`, the CPE inhibition was -14.7%.
Regarding `CN1OC[C@@H]2CN(C(=O)c3ccc(-c4ccccc4)cc3)[C@H](c3ccc(-c4cccc(F)c4)cc3)C[C@@H]21`, the CPE inhibition is -4.1%.
Turning to `CCCC#Cc1ccc([C@@H]2[C@@H](CO)N3C(=O)CN(C(=O)c4ccncc4)C[C@@H]23)cc1`, the CPE inhibition is 0.156%.
For the compound `COCCNC(=O)[C@H]1[C@H](CO)[C@H]2Cn3c(ccc(-c4ccccc4F)c3=O)[C@H]2N1C(=O)C1CCC1`, the CPE inhibition was -1.96%.
In the case of `C[C@H](CO)N1C[C@H](C)[C@H](CN(C)C(=O)NC2CCCCC2)Oc2c(NC(=O)C3CC3)cccc2C1=O`, the CPE inhibition is 20.6% (active).
The result for `Cc1ccc(S(=O)(=O)N[C@H]2CC[C@@H](CC(=O)NCc3ccc(Cl)c(Cl)c3)O[C@H]2CO)cc1` reads -6.75%.
For `Cc1ccc(-n2nc3c(c2NC(=O)CCC2CCCCC2)CS(=O)C3)cc1` (centres undefined), the CPE inhibition is -3.75%.
For `Cc1noc(C)c1NC(=O)N(C)C[C@@H]1Oc2c(NC(=O)C3CCCCC3)cccc2C(=O)N([C@H](C)CO)C[C@@H]1C`, the CPE inhibition was -0.956%.
`O=S(=O)(NCC[C@H]1CC[C@@H](NS(=O)(=O)c2ccccc2Cl)[C@@H](CO)O1)c1ccc(Cl)cc1`: the CPE inhibition is -9.23%.
As to `O=C(Cc1ccccc1)N1C[C@@H]2[C@H](c3ccccc31)[C@@H](CO)N2C(=O)C1CC1`, the CPE inhibition is -0.201%.
Turning to `CCC(=O)Nc1ccc2c(c1)C(=O)N(C)C[C@H](OC)[C@H](C)CN(CCC(F)(F)F)[C@H](C)CO2`, the CPE inhibition is -10.4%.
As for `CC(C)NC(=O)N(C)C[C@H]1Oc2cc(-c3cncnc3)ccc2S(=O)(=O)N([C@@H](C)CO)C[C@H]1C`, the figure is 12.5%.
For `C[C@@H]1CN([C@@H](C)CO)S(=O)(=O)c2ccc(Br)cc2O[C@@H]1CN(C)C(=O)CN(C)C`, the CPE inhibition was 2.66%.
The result for `O=C(CN1CCOCC1)N[C@H]1CC[C@@H](CCNS(=O)(=O)c2ccccc2F)O[C@H]1CO` reads 1.76%.
With `C[C@@H]1CN([C@@H](C)CO)C(=O)c2cc(NS(C)(=O)=O)ccc2O[C@@H]1CN(C)C(=O)Nc1ccccc1`, the CPE inhibition is 4.47%.
In the case of `C[C@H](CO)N1C[C@H](C)[C@@H](CN(C)Cc2ccncc2)Oc2ccc(NC(=O)Nc3ccccc3)cc2C1=O`, the CPE inhibition was 7.94%.
As for `COCC(=O)Nc1ccc2c(c1)C(=O)N(C)C[C@@H](OC)[C@H](C)CN(C(=O)c1cccnc1)[C@H](C)CO2`, the CPE inhibition was 7.26%.
The result for `C[C@H]1CCCCO[C@@H](CN(C)Cc2ccc3c(c2)OCO3)[C@@H](C)CN([C@@H](C)CO)C(=O)c2cc(NC(=O)Nc3ccc(F)cc3)ccc2O1` reads 23% (active); that for `Cn1cnc(CCNC(=O)C[C@H]2CC[C@H]3[C@@H](COC[C@H](O)CN3C(=O)C3CCCC3)O2)c1`, -0.992%.
On to `COc1ccc(S(=O)(=O)Nc2ccc3c(c2)CC(=O)N([C@H](C)CO)C[C@H](C)[C@H](CN(C)C(=O)Nc2ccccc2)O3)cc1`, for which the CPE inhibition is -6.98%.
As for `O=C1O[C@@H](c2ccccc2)[C@@H](c2ccccc2)N2[C@@H](c3ccccc3OCCO)[C@]3(C(=O)Nc4ccc(C#CC5(O)CCCCCC5)cc43)[C@@H](C(=O)N3CCCCCCC3)[C@H]12`, the CPE inhibition was -1.79%.
As for `COc1ccc(CN(C)C[C@@H]2Oc3ccc(NC(=O)Nc4cccc5ccccc45)cc3C(=O)N([C@H](C)CO)C[C@H]2C)cc1`, the figure is 1.24%; as for `CO[C@H]1CN(C)C(=O)c2ccc(NC(=O)C3CC3)cc2OC[C@@H](C)N(C(=O)CN2CCOCC2)C[C@H]1C`, 41.3% (active).
In the case of `CC(=O)N(C)C[C@@H]1Oc2ncc(C#Cc3ccc(F)cc3)cc2C(=O)N([C@H](C)CO)C[C@@H]1C`, the CPE inhibition was 28.5% (active).
Regarding `C[C@@H]1CN([C@H](C)CO)C(=O)c2cccc(NS(=O)(=O)c3ccc(F)cc3)c2O[C@@H]1CN(C)C(=O)Nc1ccc(F)cc1`, the CPE inhibition was 10.9%.
As for `Cc1cc(C)n2c(NCc3ccccc3)c(CC(C)C)nc2n1`, the CPE inhibition was -7.45%.
The result for `COc1ccc(NC(=O)N(C)C[C@H]2OCCCC[C@H](C)Oc3ccc(NC(=O)NC4CCCCC4)cc3C(=O)N([C@@H](C)CO)C[C@@H]2C)cc1` reads 76.4% (active); that for `Cc1cccc(-c2ccc([C@@H]3[C@@H](CO)N4CCCCN(S(=O)(=O)c5cccs5)C[C@H]34)cc2)c1`, 32.7% (active).
The result for `CCCCNc1c(-c2cccc(Sc3ccc(OC)cc3)c2)nc2ccccn12` reads -17.2%.
In the case of `CCCNC(=O)N1[C@H](CO)[C@@H]2c3ccccc3N(C(=O)C3CCOCC3)C[C@@H]21`, the CPE inhibition is 9.68%.
Regarding `C[C@H]1CN([C@@H](C)CO)C(=O)c2cccc(NC(=O)C3CCOCC3)c2O[C@@H]1CN(C)C`, the CPE inhibition is 39.5% (active).
As to `O=C(NC1Cc2ccccc2C1)[C@H]1[C@H](CO)[C@H]2Cn3c(ccc(C4=CCCCC4)c3=O)[C@H]2N1CC1CC1`, the CPE inhibition was 39.5% (active).
`COc1ccc(-c2cnc3c(c2)C(=O)N([C@H](C)CO)C[C@@H](C)[C@H](CN(C)C(=O)Cc2ccncc2)O3)cc1`: the CPE inhibition was -3.69%.
Turning to `COc1ccccc1CNC(=O)CCCN1C(=O)NC2(CCCC2)C1=O`, the CPE inhibition is 54.7% (active).
The result for `COc1ccc(S(=O)(=O)Nc2cccc3c2O[C@@H](CN(C)S(=O)(=O)c2ccc(F)cc2)[C@H](C)CN([C@H](C)CO)C3=O)cc1` reads -7.57%; that for `CNC(=O)C[C@@H]1CC[C@@H]2[C@@H](COc3ccc(NC(=O)Cc4cccs4)cc3C(=O)N2C)O1`, -1.22%; that for `COc1cccc(S(=O)(=O)Nc2ccc3c(c2)C(=O)N(C)C[C@@H](OC)[C@@H](C)CN[C@@H](C)CO3)c1`, 2.43%.
Take `C[C@H](CO)N1C[C@H](C)[C@@H](CN(C)CC2CC2)Oc2ccc(NC(=O)Nc3ccccc3)cc2CC1=O`: the CPE inhibition is 7.45%.
Regarding `C[C@H]1CN([C@@H](C)CO)C(=O)c2cccc(NC(=O)Nc3ccccc3)c2O[C@H]1CN(C)C(=O)Nc1cccc2ccccc12`, the CPE inhibition is 3.97%.
As for `CCCNC(=O)[C@@H]1[C@@H](CO)[C@@H]2Cn3c(cccc3=O)[C@H]1N2C(=O)C1CC1`, the CPE inhibition was -2.53%.
In the case of `C[C@@H](NC(=O)C[C@@H]1CC[C@H]2[C@@H](COC[C@@H](O)CN2C(=O)Nc2cccc(F)c2)O1)c1ccccc1`, the CPE inhibition is 4.9%.
The result for `O=C(NCc1ccccc1)C1CNCC(C(=O)NCc2ccccc2)C1` (centres undefined) reads -5.52%; that for `C[C@H]1CCCCO[C@@H](CN(C)Cc2ccc3c(c2)OCO3)[C@@H](C)CN([C@@H](C)CO)C(=O)c2cc(NC(=O)c3ccccc3)ccc2O1`, -5.55%; that for `C[C@@H]1CCCCO[C@H](CN(C)Cc2ccc3c(c2)OCO3)[C@H](C)CN([C@@H](C)CO)C(=O)c2cc(NS(=O)(=O)c3cccs3)ccc2O1`, -2.06% and 0.641%.
With `O=S1(=O)CCOC[C@H](CC2CCCCC2)N1Cc1ccc(F)cc1`, the CPE inhibition was 3.12%.
Consider `CCCc1nc2ccccc2n1C(C)C(=O)NC(C)(C)C` (centres undefined), for which the CPE inhibition is 34.6% (active).
On to `C[C@@H]1CN([C@@H](C)CO)C(=O)c2cccc(NC(=O)Nc3ccc(F)cc3)c2O[C@H]1CN(C)C(=O)Nc1ccc(F)cc1`, for which the CPE inhibition was 14.7%.
The result for `Cc1nc(SCc2ccc(F)cc2)c([N+](=O)[O-])[nH]1` reads 70.9% (active).
For the compound `C[C@H]1CN([C@@H](C)CO)C(=O)c2cc(Br)cnc2O[C@H]1CN(C)CC1CCCC1`, the CPE inhibition is 7.93%.
In the case of `CN1C(=O)c2cc(NC(=O)c3cccs3)ccc2OC[C@H]2O[C@@H](CC(=O)NCC3CC3)CC[C@@H]21`, the CPE inhibition was -3.31%.
As to `COC(=O)CCCCCCC(=O)Nc1ccc(C2OC(CSc3nc(-c4ccccc4)c(-c4ccccc4)o3)CC(c3ccc([N+](=O)[O-])cc3)O2)cc1` (centres undefined), the CPE inhibition was -6.28%.
As for `C[C@H](CO)N1C[C@H](C)[C@H](CN(C)Cc2cncnc2)Oc2cc(-c3ccccc3F)ccc2S1(=O)=O`, the figure is -2.27%; as for `N#C[C@H]1[C@H](c2ccccc2)[C@@H](CO)N1C(=O)c1cccnc1`, -0.249%; as for `C[C@H](CO)N1C[C@H](C)[C@@H](CN(C)S(=O)(=O)c2cccs2)Oc2ccc(NC(=O)Nc3ccc(C(F)(F)F)cc3)cc2CC1=O`, 3.14%.
As for `CCc1cccc(NC(=O)O[C@H]2[C@H](OC(=O)Nc3ccccc3-c3ccccc3)[C@H](OC(=O)Nc3ccccc3-c3ccccc3)[C@@H](OC)O[C@@H]2CO)c1`, the figure is 1.23%.
As to `OC[C@H]1[C@@H](c2ccc(/C=C/c3ccccc3)cc2)[C@H]2CN(Cc3cccnc3)CCCCN21`, the CPE inhibition is 23.8% (active).
As to `C[C@@H]1CN([C@@H](C)CO)C(=O)c2cc(-c3cncnc3)cnc2O[C@@H]1CN(C)C(=O)c1ccccc1F`, the CPE inhibition is 16.7%.
Consider `CO[C@H]1CN(C)C(=O)c2ccc(NC(=O)c3nc4ccccc4s3)cc2OC[C@@H](C)N(Cc2cncnc2)C[C@H]1C`, for which the CPE inhibition is -2.74%.
For the compound `CCC(=O)N(C)C[C@@H]1Oc2cc(C#CCOC)ccc2S(=O)(=O)N([C@H](C)CO)C[C@H]1C`, the CPE inhibition was -10.5%.
